CHX counter: counter-screen hit for Shiga toxin inhibitors, cycloheximide. 300,000 compounds, 12% hits. max response, %. AID 2314. cell reporter, cycloheximide protein synthesis inhibition counterscreen; in the data active means max response mostly above about 13%, no sharp cut-off; inactive means mostly below about 14%; further: read at 38.3 µM for the half of the compounds with a filed dose
NS1 function inh: blocks influenza NS1 protein function; Potency, µM (doses to about 46.1 µM); 270,000 compounds, 0.4% hits; AID 2326; calls by dose curve; further: actives are rising curves; nearly all actives have a fitted effect of over 50% in size
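In this qHTS, NS1 from influenza A is expressed in budding yeast, where it slows growth. Cells are switched from glucose to 2% galactose medium (pH 6.0, -URA), treated with compound, and growth recovery is read at OD600.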
Shiga inhibitor: blocks Shiga toxin action in Vero cells | Vero cells, Shiga toxin protein synthesis inhibition reporter | inhibition, % at 38.7 µM | 290,000 compounds, 9.2% hits | AID 2315; in the data active means inhibition mostly above about 28%, no sharp cut-off; inactive means mostly below about 43%
Sm TGR inh: inhibitors of Schistosoma mansoni thioredoxin glutathione reductase. AID 485364. 360,000 compounds, 3% hits. Q962Y6. purified TGR, DTNB reduction, TNB absorbance 405 nm. Potency, µM (titrated, usually from 114 µM), usual class: inhibitors; further: nearly all actives have a fitted effect of over 60% in size
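TGR 20 nM + NADPH 100 uM (dispensed conc.), cpd preinc 15 min RT; start with NADPH (500 uM addition) then DTNB (15 mM addition). Kinetic TNB absorbance, 405 nm filter. Four-parameter Hill fit across titration.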
Pf growth 48h: P. falciparum growth inhibition at 48 hours (one generation). P. falciparum luciferase growth in erythrocytes, 48 h. Potency, µM (top dose mostly 28.7 µM), most hits filed as inhibitors. 310,000 compounds, 5.9% hits. AID 504832
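Luminescence readout; reporter = integrated firefly luciferase in P. falciparum. RBC culture at 2% hematocrit, 0.1% parasitemia final, 37 C/5% CO2; decreased signal taken as growth inhibition.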
Pf growth 96h: P. falciparum growth inhibition at 96 hours | 320,000 compounds, 6.9% hits | Potency, µM (doses to about 28.7 µM), actives largely listed as inhibitors | P. falciparum luciferase reporter growth, 96 h
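Erythrocytes infected with luciferase-expressing P. falciparum were dispensed at 2% hematocrit and 0.05% parasitemia (final), then incubated with compounds 96 hours at 37 C in 5% CO2. Luminescence after detection reagent addition reported growth.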
Numbers stand for hits; n = inactive; u = inconclusive; x = not tested or not shown; [ ] = dose if it differs, or a comment. An excerpt weighted towards active compounds, which were near 21% of everything screened. Unless noted, the call rests on the fitted dose curve; in most records, active means well fitted curve in the direction sought with a large enough effect; inconclusive means small, poorly fitted or top-dose-only effect, or another doubt; inactive means no such curve, though single readings can be large; an effect the other way counts as inactive or inconclusive.

SMILES	CHX counter	NS1 function inh	Shiga inhibitor	Sm TGR inh	Pf growth 48h	Pf growth 96h
O=C(CN1CCN(c2ccccc2O)CC1)Nc1cc(S(=O)(=O)N2CCCC2)ccc1Cl	x	x	x	n	4.1µM	3.3µM
Cc1ccc(OCc2cc(C(=O)NC3CCOC3)no2)cc1C (configuration not stated)	20.2	n	25.2	n	n	n
COc1ccc(CN2C(=O)c3ccccc3C2C(=O)NC2CCC(C)CC2)c(OC)c1 (configuration not stated)	n	x	n	n	n	n
O=C(N/N=C/c1cccs1)c1cccc2cc[nH]c12	n	n	n	n	u	n
CCOC(=O)[C@H](CCc1ccccc1)N[C@H]1CCc2ccccc2N(CC(=O)O)C1=O	n	x	n	x	x	x
COc1ccccc1CC(=O)Nc1cc(C)ccn1	45	n	103	n	n	u
Cc1ccc(NC(=O)COC(=O)c2ccc(Cl)cc2)cc1S(=O)(=O)N(C)C	n	n	n	n	u	n
COc1ccc(CNC(=O)c2ccc(NC(=O)N3CCSc4ncccc43)cc2)cc1OC	x	x	x	n	x	x
O=C(Nc1ccccc1N1CCOCC1)C1=NN(c2ccccc2)C(=O)CC1	x	x	x	n	u	u
CN=C1S/C(=C\c2ccc(SC)cc2)C(=O)N1C	33.0	n	56.0	n	n	n
Cc1ccccc1Nc1nc(N)nc(COC(=O)c2ccc([N+](=O)[O-])o2)n1	x	x	x	u	n	n
Cc1ccc(NC(=O)CSc2nc3ccc(NC(=O)c4cccs4)cc3s2)cc1	x	x	x	n	x	x
CC(=O)c1cnn(-c2ccccc2)c1C	n	x	n	n	n	n
O=C(O)C1CCCN1C(=O)c1cccs1 (configuration not stated)	n	n	n	n	n	n
Fc1ccccc1Sc1ccccc1CNC1=NCCN1	n	n	n	n	u	10µM
Cc1ccc(NC(=S)Nc2ccc3[nH]c(=O)[nH]c3c2)cc1	n	n	n	n	n	n
Cn1c(=O)c([N+](=O)[O-])c(NCc2ccccc2)c2ccccc21	n	n	n	n	n	8.28µM
CCN1CCN(CCCNC(=O)c2ccc(/C=C3/Sc4ccccc4N(Cc4ccccc4F)C3=O)cc2)CC1	n	x	n	n	u	u
COc1ccc(CCNC(=O)Cc2c(C)c3cc4c(C(C)(C)C)coc4c(C)c3oc2=O)cc1	x	x	x	n	x	x
Cc1cccc2sc(NC(=O)[C@@H]3CCCN3C(=O)c3cccs3)nc12	n	n	n	n	n	n
CC1CCCCC12NC(=O)N(CC(=O)Nc1ccc3[nH]c(=O)[nH]c3c1)C2=O (configuration not stated)	x	x	x	n	n	n
CC1CCCCC12NC(=O)N(CC(=O)NC(=O)Nc1ccc3c(c1)OCCO3)C2=O (configuration not stated)	33	n	105	71µM	n	n
O=c1[nH]c(Cc2cccs2)nc2scc(-c3ccc(Cl)cc3)c12	n	n	n	n	u	n
Cc1cc2nc(N)sc2cc1C	41	n	49	n	n	n
Cc1cccn2c(=O)c(C(=O)NC3CC(C)CC(C)(C)C3)c(O)nc12 (configuration not stated)	x	x	x	n	3.7µM	u
SMILES	CHX counter	NS1 function inh	Shiga inhibitor	Sm TGR inh	Pf growth 48h	Pf growth 96h
CCc1nc2ccc(C(=O)O)cc2nc1CC	91	n	91	n	n	n
Cc1ccc(-n2c(/C=C/c3ccc4c(c3)OCO4)nc3ccccc3c2=O)cc1	n	n	n	n	u	u
COc1ccc(NC(=O)c2cnn(-c3ccccc3)c2C)c(OC)c1	n	n	n	n	n	n
CCCC(=O)Nc1ccc(-c2cn3cccnc3n2)cc1	30.7	n	38.7	n	n	n
CC1(C)CC(=O)C2=C(C1)NC(SCC(N)=O)=C(C#N)C21CCCCC1	n	n	n	n	u	0.165µM
Cc1c(C(=S)Nc2ccccc2)cnn1-c1ccc([N+](=O)[O-])cc1	n	n	n	n	n	u
CCOc1ccc(-n2nc(C(=O)N3CCN(CC)CC3)c3ccccc3c2=O)cc1	n	n	n	n	4.15µM	u
Cc1ccc(C2(C)NC(=O)N(CC(=O)N3CCN(S(=O)(=O)c4ccc(Cl)s4)CC3)C2=O)cc1 (configuration not stated)	x	x	x	n	u	u
CC(NC(=O)COC(=O)CC(c1ccccc1)c1ccccc1)c1ccccc1 (configuration not stated)	n	n	n	n	u	n
O=C(NCc1ccco1)C(c1ccccc1F)N(CC1CCCO1)C(=O)Cn1nnc2ccccc21 (configuration not stated)	n	n	n	n	n	n
CC(C)(C)CC(=O)Nc1ccc(-c2cn3cccnc3n2)cc1	38.8	n	72.1	n	n	n
Cc1cc(N)c(NC2=CC(=O)CC(C)(C)C2)cc1C	62	u	91	n	n	10µM
Cc1cccc(C(=O)OCC(=O)Nc2ccccc2C(=O)NC2CC2)c1	x	x	x	n	u	u
O=C1CN(C(=O)CSc2nnnn2-c2ccc(Cl)cc2)c2ccccc2N1	n	n	n	n	4.7µM	n
CCOC(=O)C(Oc1ccc2c(-c3ccccc3)cc(=O)oc2c1)c1ccccc1 (configuration not stated)	n	n	n	n	u	u
CCOc1ccc(C(=O)C(CN2CCOCC2)c2ccccc2)cc1 (configuration not stated)	n	n	n	n	u	u
Fc1ccccc1NC(=S)N/N=C/c1ccccc1Br	22	n	n	n	n	x
O=c1[nH]c2ccc(NC(=S)Nc3ccc(Cl)cc3)cc2[nH]1	n	n	n	n	x	n
O=C(CCc1nnc(-c2ccccc2)o1)NCc1c(F)cccc1F	n	n	n	n	n	13µM
O=C(O)CC(c1cccc(O)c1)N1Cc2ccccc2C1=O (configuration not stated)	n	n	n	u	n[0.00184 µM]	n
CC1=C(C(=O)OCc2ccc3c(c2)OCO3)C(c2ccccc2OCc2ccccc2)NC(=O)N1 (configuration not stated)	n	n	n	n	10µM	x
CCn1c(SCc2ccc([N+](=O)[O-])cc2)nnc1C(C)NC(=O)c1ccc(C)cc1 (configuration not stated)	n	n	n	n	n	10µM
COc1ccc2nc(NC(=O)c3cccs3)sc2c1	44	n	77	n	n	n
COC(=O)c1c(C(=O)c2ccc(Br)cc2)n(C)c2ccccc12	x	x	x	n	13µM	u
C#CCNC(=O)C1=C[C@@H](c2ccccc2)C[C@@H](OCc2ccc(CO)cc2)O1	n	n	n	45µM	n	n
C/C(=N\Nc1nc(N)cc(Cl)n1)c1cccc([N+](=O)[O-])c1	37	n	75	n	n	u
Cc1nnc(C)c2c(C)n(-c3ccccc3N)c(C)c12	n	n	n	n	u	n
CCc1ccc(NC(=O)CCCN2C(=S)NC(C)(C)CC2C)cc1 (configuration not stated)	n	x	n	n	u	1.9µM
COc1ccc(NC(=O)CSc2nc(-c3ccco3)cc(C(F)(F)F)n2)cc1OC	x	x	x	n	x	x
